Screening results from PubChem BioAssay.
DT40 TDP1 CPT – qHTS for Inhibitors of human tyrosyl-DNA phosphodiesterase 1 (TDP1): qHTS in cells in presence of CPT; chicken DT40 Tdp1-/-;hTDP1 cells + 20 nM CPT, ATP luminescence, 48 h; Potency, µM (titrated, usually from 46.2 µM), for the others: at the top dose activity change, negative = growth inhibition, hits mostly inhibitors; actives 12% (n = 420,000); AID 686979, 2013; note: potency is the fitted concentration of half-maximal effect; nearly all actives have a fitted effect of over 55% in size
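Cell growth measured by CellTiter-Glo luminescence after a minimum 48 h, 37 C compound exposure with 20 nM CPT in Tdp1-knockout DT40 cells stably expressing hTDP1, seeded 400/well; qHTS titration format.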
HT1080NT lethal – qHTS for induction of synthetic lethality in tumor cells producing 2HG: qHTS for the HT-1080-NT fibrosarcoma cell line | HT-1080-NT fibrosarcoma viability, CellTiter-Glo ATP luminescence, 48 h | actives 1.6% (n = 360,000) | Potency, µM (series often up to 46.1 µM), for the others: top-dose activity, negative = less viability, usual class: cytotoxic;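 note: NT is the 2HG producing partner of a matched IDH1 knockdown line; potency is the fitted concentration of half-maximal effect; 0% = DMSO-treated cells and -100% = media-only wells without cells; nearly all actives have a fitted effect of over 55% in size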
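Luminescent CellTiter-Glo readout after 48 hours of compound exposure at 37 degrees C defined viability of HT-1080-NT cells. Activity was normalized to DMSO wells and cell-free media wells; concentration-response curves were fitted and assigned curve classes.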
DT40 TDP1 no CPT – qHTS for Inhibitors of human tyrosyl-DNA phosphodiesterase 1 (TDP1): qHTS in cells in absence of CPT; Potency, µM (titrated, usually from 46.2 µM), without a hit: at the highest dose activity change, negative = growth inhibition, actives largely listed as inhibitors; DT40 Tdp1-/- hTDP1 cells, no CPT, ATP luminescence, 48 h; AID 686978, 2013; actives 15% (n = 420,000); note: potency is the fitted concentration of half-maximal effect; nearly all actives have a fitted effect of over 55% in size
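Compound effects on proliferation are scored in DT40 Tdp1-/-;hTDP1 cells in the absence of CPT. ATP levels (CellTiter-Glo luminescence) are recorded after a ≥48 hr, 37 °C incubation.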
ELG1 DNA repair – qHTS screen for small molecules that inhibit ELG1-dependent DNA repair in human embryonic kidney (HEK293T) cells expressing luciferase-tagged ELG1; HEK293T ELG1-luciferase reporter, luminescence, 16 h; DNA damage induced by 5-fluorouridine; Potency, µM (top dose mostly 46.1 µM), for the others: at the top dose activity change, negative = inhibition, hits mostly inhibitors; actives 2.3% (n = 330,000); AID 504467, 2011; note: potency is the fitted concentration of half-maximal effect; nearly all actives have a fitted effect of over 55% in size
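Luminescence from the luciferase reporter, measured 30 min after ONE-Glo reagent at room temperature, was the read-out. Beforehand, 2,000 cells per well were exposed for 16 hr at 37 °C to 5-fluorouridine together with compound or vehicle.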
HT1080 IDH1KD tx – qHTS for induction of synthetic lethality in tumor cells producing 2HG: qHTS for the HT-1080-IDH1KD cell line; HT-1080 IDH1 knockdown viability, ATP luminescence, 48 h; Potency, µM (top dose mostly 46.1 µM), for inactives: at the highest dose activity, negative = toxicity, most hits filed as cytotoxic; actives 2% (n = 360,000); AID 686971, 2013;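 note: potency is the fitted concentration of half-maximal effect; 0% = DMSO wells and -100% = cell-free medium wells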
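IDH1KD HT-1080 cells, 750/well, RPMI + 5% FBS; compound pinned after 2 h settling; 48 h, 37 °C; CellTiter-Glo luminescence; % activity normalised to DMSO and no-cell wells; curves fitted, classed by r2 and efficacy.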
IL-1B inflam inh – qHTS for Inhibitors of Inflammasome Signaling: IL-1-beta AlphaLISA Primary Screen. THP-1 LPS/ATP IL-1B secretion, AlphaLISA, 16 h; hits give low values. activity change, % at 57.5 µM. actives 4.7% (n = 360,000); in the data active = activity change below about -50%; inconclusive = mostly about -30% to -49%
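THP-1 cells pretreated 1 hr with compounds (up to 57.5 uM final), then stimulated with LPS (250 ng/mL final) plus ATP (1.25 mM final); secreted IL-1B measured by AlphaLISA after 16 hr, decreased signal indicating inhibition.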
An asterisk follows results filed as active; ? = inconclusive; . = not tested or not shown; [ ] = another dose, or the depositor's remark. In the library only some 19% were active in any assay of this set; here they are far more common. Unless noted, calls come from the whole dose curve; as a rule, active = well fitted curve in the direction sought with a large enough effect; inconclusive = small, poorly fitted or top-dose-only effect, or another doubt; inactive = no such curve, though single readings can be large; an effect the other way counts as inactive or inconclusive. Unless noted, % is set by controls: 0 for no effect and ±100 for the full control effect.

SMILES | DT40 TDP1 CPT | HT1080NT lethal | DT40 TDP1 no CPT | ELG1 DNA repair | HT1080 IDH1KD tx | IL-1B inflam inh
O=[N+]([O-])c1ccc(/C=C2\C=C(C(O)c3ccc([N+](=O)[O-])cc3)c3ccccc32)cc1 (stereo not drawn) | 6.3µM* | . | 4.5µM* | . | . | .
CCOc1ccc(CNc2ccc(S(N)(=O)=O)cc2)cc1 | ? | -12% | ? | ? | -7% | 12
CC(CNC(=O)Cn1ccc2cc(S(=O)(=O)N3CCCCC3)ccc21)c1ccccc1 (stereo not drawn) | ? | . | 21µM* | . | . | .
Fc1ccc(N2CCN(c3ncnc4c3nnn4Cc3ccccc3Cl)CC2)cc1 | ? | 5% | 15µM* | . | 10% | -10
COc1ccc(C2c3c(ncn(CCCN4CCOCC4)c3=N)Oc3ccc4ccccc4c32)cc1OC (stereo not drawn) | 23µM* | 0% | 13µM* | ? | -29% | 0
CC(=O)S[C@@H]1CC2=CC(=O)CC[C@]2(C)[C@H]2CC[C@@]3(C)[C@@H](CC[C@@]34CCC(=O)O4)[C@H]12 | 7.3µM* | ? | 5.8µM* | . | ? | -56*
O=C(CC[C@H]1O[C@@H](n2cnc3c(NC(=O)c4ccccc4)ncnc32)[C@H](O)[C@@H]1O)NCc1ccc(OC(F)(F)F)cc1 | -2% | 0% | -30% | . | 23% | -2
O=C1CSC(=Nc2ccccc2Cl)N1 | -12% | 5% | -7% | 17% | 0% | 3
CCOC(=O)c1cccc(N2C(N)=NC(N)=NC2(C)C)c1 | -23% | ? | 4.1µM* | -2% | ? | 0
CC(C)(C)OC(=O)C[C@@H]1C/C=C\C[C@@H](CC(=O)N(CCO)Cc2ccccc2)C(=O)N2CCC[C@H]2COC1=O | ? | 10% | ? | ? | 11% | 1
CCN(Cc1cccc(S(=O)(=O)O)c1)c1ccc(C(=C2C=CC(=[N+](CC)Cc3cccc(S(=O)(=O)O)c3)C=C2)c2ccccc2S(=O)(=O)[O-])cc1 | 2µM* | . | 13µM* | . | . | .
CC(Oc1cc2oc(=O)c3c(c2cc1Cl)CCC3)C(=O)NCCCN1CCOCC1 (stereo not drawn) | -2% | 7% | -22% | 4% | 8% | 20
CC1=C(C(=O)N2CCCC(C(=O)c3cccc4ccccc34)C2)OCCO1 (stereo not drawn) | ? | -4% | 16µM* | -20% | -10% | ?
COCCOC(=O)c1[nH]c2c(c1C)C(=O)CC(c1ccc(OC)c(OC)c1)C2 (stereo not drawn) | ? | 1% | -28% | ? | 2% | -14
COc1cccc(CC2(CO)CCCN(Cc3cc4ccccc4[nH]3)C2)c1 (stereo not drawn) | ? | ? | ? | 6% | 23µM* | -54*
CC(C)c1c(C(=O)NCCN2CCOCC2)cnn1-c1nccc(-c2cccs2)n1 | -3%[9.04 µM] | . | ? | . | . | .
CN(C)CCCN(Cc1ccccc1)C(=S)Nc1cccc(C(F)(F)F)c1 | 15µM* | -5% | ? | 4% | -13% | 16
CCC(=O)N1CCc2cc(Br)cc(S(=O)(=O)CC(=O)OC)c21 | ? | 22% | -18% | -14% | 17% | 17
CCN(CCO)C(=O)CC1C(=O)NCCN1Cc1c(F)cccc1Cl (stereo not drawn) | -10% | 9% | -10% | ? | 24% | -4
CCCNC(=O)C1(C)CCN(Cc2csc3ccccc23)C1 (stereo not drawn) | ? | -2% | ? | . | -13% | -24
Cc1cc(=O)n(CC(=O)N2CCN(c3ccccc3F)CC2)c2c1c(C)nn2C | 16µM* | . | 8.2µM* | . | . | .
COc1ccc(NC(=O)Cn2c(=O)n(-c3ccc(C)c(C)c3)c(=O)c3c(C)c(C)sc32)cc1 | -28% | . | -5% | . | . | .
Cc1cc2nc(-c3ccccc3Br)n(/C=C(\c3ccccc3)n3c(=O)[nH]c4ccccc43)c2cc1C | 16µM* | -9% | 23µM* | . | -15% | -1
CC1CCCCC1NS(=O)(=O)c1ccc2c(c1)CC(=O)N2C (stereo not drawn) | 6% | 0% | ? | ? | 0% | 24
FC(F)(F)C(F)(F)C(F)(F)c1nc2ccccc2[nH]1 | -24% | . | -5% | . | . | .
SMILES | DT40 TDP1 CPT | HT1080NT lethal | DT40 TDP1 no CPT | ELG1 DNA repair | HT1080 IDH1KD tx | IL-1B inflam inh
CSC1=NC2(CCN(C(=O)NC3CCCCC3)CC2)N=C1c1ccc(C)cc1 | ? | . | -25% | . | . | .
Cc1nc(-n2nc(C)c(CCC(C)C)c2C)sc1C(=O)Nc1cccc(Cl)c1C | 0% | . | -13% | . | . | .
COCCNC(=O)C1(C)Cc2c(-c3ccc4c(c3)OCO4)ccnc2O1 (stereo not drawn) | 12µM* | ? | 8.2µM* | . | 18µM* | 28
O=C(N/N=C/c1cccc([N+](=O)[O-])c1)c1cc2c(ccc3ccccc32)o1 | -28% | 26% | ? | ? | 12% | -8
COc1cccc(C(=O)CSc2nnc(COc3cccc4cccnc34)o2)c1 | 3.7µM* | ? | 4.1µM* | ? | ? | -7
COC(=O)c1ccc(CN2CCOc3ccc(C(O)c4cccnc4)cc3C2)cc1 (stereo not drawn) | 3%[9.04 µM] | . | -17% | . | . | .
CCOc1ccc2nc(NCCNC(=O)Nc3ccccc3)c(C#N)cc2c1 | -27% | ? | ? | ? | ? | 1
COc1ccc(-c2ccc(NS(=O)(=O)c3ccccc3)cc2)nn1 | ? | . | 15µM* | . | . | .
Cc1ccc(C)c(N2CCN(C(=O)c3cccn3-c3nnc(N4CCCCC4)s3)CC2)c1 | ? | . | 15µM* | . | . | .
Cc1c(NC(=S)N/N=C\c2ccccc2O)c(=O)n(-c2ccccc2)n1C | ? | -1% | 21µM* | ? | -26% | 68
CCOc1cc(N2CCOCC2)c(OCC)cc1NC(=O)c1cccc(S(=O)(=O)N2CCOCC2)c1 | -25% | 13% | ? | 16µM* | ? | 7
CC(C)c1ccc(/C=N/NC(=O)c2cc(-c3cccc([N+](=O)[O-])c3)n[nH]2)cc1 | ? | ? | ? | ? | 23µM* | 14
